Screening data (PubChem BioAssay)
KB-3-1 cytotox = kills parental KB-3-1 adenocarcinoma cells; KB-3-1 viability, CellTiter-Glo ATP luminescence, 72 h; Potency, µM (doses to about 46.1 µM), hits mostly cytotoxic; 400,000 compounds, 1.4% hits; AID 1347075; also: % is scaled to controls: 0 for no effect and ±100 for the full control effect; nearly all actives have a fitted effect of over 60% in size
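Cytotoxicity in the drug-sensitive parental line KB-3-1 was scored as loss of CellTiter-Glo luminescence following 72 h incubation with compound. Values come from curve fitting of normalized concentration-response data.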
SW480 rerep = DNA re-replication induction in SW480 cells | SW480 DNA re-replication, Hoechst DNA content imaging, 48 h | AID 624297 | Potency, µM (series often up to 46.1 µM), for the others: at the top dose re-replication activation, usual class: activators | 340,000 compounds, 1.8% hits; also: % of control where 0% means no effect; nearly all actives have a fitted effect of over 55% in size
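Quantitative HTS format with DMSO vehicle controls; 48 hr drug incubation at 37 C, then 40 min Hoechst staining and scanning imager measurement at 405 nm excitation.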
MCF10A rerep = induces DNA re-replication in MCF 10a normal breast cells; MCF 10A DNA re-replication, Hoechst nuclear intensity, 48 h; 350,000 compounds, 2.9% hits; AID 624296; Potency, µM (highest dose often 46.1 µM), without a hit: top-dose activity, positive = re-replication, usual class: activators; also: % of control where 0% means no effect; nearly all actives have a fitted effect of over 50% in size
RGS4 inhibitor = human RGS4 inhibition; Potency, µM (highest dose often 114 µM), without a hit: top-dose activity change, negative = inhibition, actives largely listed as inhibitors; P49798; AID 504845; Transcreener GDP fluorescence polarization, RGS4-accelerated GTP hydrolysis; 390,000 compounds, 0.039% hits; also: % is scaled to controls: 0 for no effect and ±100 for the full control effect; nearly all actives have a fitted effect of over 75% in size
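MLSMR compounds (23 nl, pin-transferred) preincubated 10 min at room temperature with a 500nM (2x) first reagent, then RGS4 at 900nM (2x) plus Transcreener GDP mix added; fluorescence polarization (620/688 nm) read before and after 90 min at 30 °C.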
KB-V1 MDR tox = KB-V1 MDR subline cytotoxicity. KB-V1 MDR cells viability, CellTiter-Glo, 72 h. Potency, µM (doses to about 46.1 µM), hits mostly cytotoxic. 400,000 compounds, 3.4% hits; also: % is scaled to controls: 0 for no effect and ±100 for the full control effect; nearly all actives have a fitted effect of over 60% in size
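Potencies derive from concentration-effect curves fitted to normalized luminescence (CellTiter-Glo) of KB-V1 cells treated for 72 h at 37 degrees C in phenol-red-free DMEM containing 10% FBS.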
TSG101-PTAP inh = blocks PTAP/TSG101 interaction to inhibit HIV-1 budding; Potency, µM (series often up to 115 µM), for the others: at the highest dose activity change, negative = inhibition, actives largely listed as inhibitors; Q99816; 340,000 tested, under 10 active; Fluorescence polarization, FITC-PTAP peptide / Tsg101 binding; active = well fitted inhibition curve with a large enough effect in the main read-out, with a control signal flat, not every such curve was filed as active; inconclusive = small, poorly fitted or top-dose-only effect, or effect the other way, or a change in a side signal; inactive = no such curve, though single readings can be large or run the other way; also: % of control where 0% means no effect
Target sequence (Q99816 whole entry, looked up): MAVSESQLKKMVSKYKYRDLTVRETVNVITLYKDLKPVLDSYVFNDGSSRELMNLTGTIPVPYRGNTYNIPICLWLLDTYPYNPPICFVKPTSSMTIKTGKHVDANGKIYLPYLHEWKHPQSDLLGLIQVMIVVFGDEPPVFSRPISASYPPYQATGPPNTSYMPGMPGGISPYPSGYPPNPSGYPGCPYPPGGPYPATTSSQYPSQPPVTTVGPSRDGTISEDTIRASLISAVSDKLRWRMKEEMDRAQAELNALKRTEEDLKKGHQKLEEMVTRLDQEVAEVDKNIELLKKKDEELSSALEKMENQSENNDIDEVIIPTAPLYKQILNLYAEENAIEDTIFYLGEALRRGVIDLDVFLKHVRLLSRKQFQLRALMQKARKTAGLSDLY
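Compounds were pin-transferred onto Tsg101 binding domain (10 uM final) in HEPES pH 7.5 buffer, then FITC-PTAP peptide was added at 50 nM final. After 20 min at RT, polarization reported peptide displacement across a qHTS concentration series.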
The depositor's hits bear a star; i = inactive; ? = inconclusive; nt = not tested or not shown; [ ] = remark or other dose. This is a sample that favours compounds with a hit; in the whole collection about 6.6% have one here. Unless noted, calls follow the shape of the dose curve; as a rule, active = well fitted curve in the direction sought with a large enough effect; inconclusive = small, poorly fitted or top-dose-only effect, or another doubt; inactive = no such curve, though single readings can be large; an effect the other way counts as inactive or inconclusive. Potency is read from the fitted curve at half-maximal effect.

SMILES	KB-3-1 cytotox	SW480 rerep	MCF10A rerep	RGS4 inhibitor	KB-V1 MDR tox	TSG101-PTAP inh
COC(=O)Nc1sc2c(c1C(=O)NC1CC1)CCCCCC2	i	-6%	?	-12%	23µM*	-7%
CC(=O)c1ccc(OCCCC(=O)NC2CCCc3ccccc32)cc1 (centres undefined)	i	-73%	-5%	9%	16µM*	0%
Cc1ccc(S(=O)(=O)NCCC(=O)Nc2ccc(Cl)c(Cl)c2)cc1C	i	0%	16%	6%	?	-2%
COc1cc2c(cc1NC(=O)c1cccc(F)c1)CCCC2	i	7%	21%	16%	23µM*	-1%
C=CCc1c(C)nc(-c2ccccc2)nc1N/N=C/c1ccccc1	i	-66%	?	0%	i	-2%
CCC(C(=O)NC(C)(C)C)N(C(=O)Cn1nnc(-c2ccccc2F)n1)c1cccc2c1CCCC2 (centres undefined)	i	-3%	18%	-7%	1.6µM*	53%
O=S(=O)(CS(=O)(=O)c1ccc(Cl)cc1)c1ccc(Cl)cc1	i	-15%	21µM*	-13%	i	-1%
CC(C)(C)c1ccc(C(=O)N2CC(=O)Nc3ccc(F)cc3C2c2ccc(F)cc2)cc1 (centres undefined)	18µM*	nt	nt	7%	?	nt
COc1ccc2c(c1)CCc1c(C(=O)NCCN3CCOCC3)noc1-2	i	2%	-2%	2%	12µM*	-6%
CCOC(=O)c1c(SCCN2CCCCC2)n(-c2ccccc2)c(=S)n(-c2ccccc2)c1=O	i	12µM*	9.2µM*	-29%	i	-4%
CCOc1cc(/C=N/NC(=O)c2ccc(CN3CCOCC3)cc2)ccc1OCc1ccccc1	?	-2%	8%	11%	2.3µM*	0%
COc1cccc(NC(=O)Cn2cc(C=O)c3ccccc32)c1	i	2%	3%	-20%	?	-3%
CCOC(=O)C(CC)Sc1nnc2n1C(C)(C)Cc1ccccc1-2 (centres undefined)	i	1%	16%	-11%	16µM*	-7%
Cc1nn(-c2ccccc2)c2c1CC(=O)Nc1ccccc1-2	0.65µM*	1.5µM*	1.3µM*	-26%	1.6µM*	-10%
CN(C)c1ncc(S(=O)(=O)c2ccccc2)c(N)n1	i	1%	1%	16%	i	0%
CN(C)c1ccc(/C=C/c2ccc3c4ccccc4ccc3[n+]2-c2ccccc2)cc1	0.29µM*	1%	?	?	9.2µM*	0%
COc1ccc2c(c1)C(C)=CC(C)(C)N2S(=O)(=O)c1ccc(NC(C)=O)cc1	2.1µM*	1.5µM*	?	6%[56.9 µM]	i	-4%
O=C(C[n+]1cccc2cccc(O)c21)c1ccc(Cl)cc1	i	nt	nt	nt	i	nt
CCOC(=O)CC(=O)CSc1nc2ccccc2c(=O)n1-c1ccc(C(=O)N2CCOCC2)cc1	?	-2%	-8%	-18%	?	nt
CCCC(=O)NC(c1ccc(Cl)cc1Cl)c1ccc2cccnc2c1O (centres undefined)	?	0.65µM*	?	-15%	i	-3%
CCOC(=O)CN(C)C(=O)C1CC(CO[Si](C)(C)C(C)(C)C)=CN1C(=O)OC(C)(C)C (centres undefined)	nt	nt	nt	12%	nt	nt
Cc1ccc(NC(=O)c2cnc(SCC(=O)N3CCOCC3)n(C)c2=O)cc1C	nt	nt	nt	10%	nt	nt
C=CCN(CC=C)C(=O)c1ccc(OC2CCN(S(=O)(=O)N(C)C)CC2)cc1	?	-3%	-2%	-12%	21µM*	2%
COc1ccc(NC(=O)c2cc3ccccc3o2)c(OC)c1	i	nt	nt	-12%	i	nt
CN(C)CCNC(=O)/C(=C/c1ccc(-c2ccc(Cl)cc2)o1)NC(=O)c1ccccc1	?	?	?	-7%	i	0%
CCOc1ccc(CCNC(=O)c2cccc(-n3cnnn3)c2)cc1OCC	i	-2%	2%	12%	18µM*	0%
COc1ccc([N+](=O)[O-])cc1C(=O)Nc1ccc(Cc2ccncc2)cc1	i	-17%	9%	18%	i	2%
